The values below come from PubChem BioAssay (NCATS).

Assay [1] has as its target Lysosomal acid glucosylceramidase (Homo sapiens) (UniProt P04062). The experiment in a line: Glucocerebrosidase-p2 (AID 348; in the data active means potency below about 10 µM; further: potency means the concentration at half of the fitted maximal effect). As to conditions: purified GBA, blue fluorogenic substrate, 40 min. In outline: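 Compounds titrated from 0.6 nM upwards against 0.2 nM enzyme in pH 5.9 citric acid/KH2PO4, taurocholate, tween-20; blue fluorogenic substrate 80 uM, 40 min room temperature, stopped and read Ex 365/Em 440 for AC50.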

Assay [2] has as its target Glucocorticoid receptor (Homo sapiens) (UniProt P04150). Nature of the assay: GR-GFP Redistribution (AID 450;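 active means compounds whose dose series gives a full or clear partial fitted curve of increased nuclear translocation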; further: potency means the concentration at half of the fitted maximal effect). As to conditions: U2OS GR-GFP nuclear translocation, laser cytometry, 2 h.
Assay [3] has the same target. Nature of the assay: GR-EFC Redistribution (AID 451; calls by dose curve; further: potency means the concentration at half of the fitted maximal effect). As to conditions: CHO-K1 GR-EFC translocation, beta-gal luminescence, 2 h. In outline: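 CHO-K1 cells stably expressing nuclear-localized β-gal enzyme acceptor and GR fused C-terminally to the enzyme donor fragment; ligand-driven nuclear translocation restores β-gal by complementation. Compounds titrated up to 46 uM final, 2 h at 37 °C; luminescence read.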

Assay [4] addresses Mitogen-activated protein kinase 10 (Mus musculus) (UniProt Q61831). The experiment in a line: JNK3 AlphaScreen Assay (AID 530; active means well fitted curve in either direction with a large enough effect, not every such curve was filed as active;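 further: kinase came from lysate of stimulated human HepG2 cells; on the % scale 0 is the no-effect control and ±100 the full control effect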). As to conditions: JNK3 lysate, c-Jun phosphorylation; series mostly up to 57.1 µM. In outline: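 JNK3 came from HepG2 lysates pre-activated with IL-1beta and TNF-alpha and phosphorylated biotinylated GST-cJun (1-79) at 10 uM ATP, pH 7.6, room temperature. Compounds were titrated. AlphaScreen signal used anti-phospho-cJun (Ser73) antibody.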

Assay [5] addresses 3',5'-cyclic-AMP phosphodiesterase 4B (Homo sapiens) (UniProt Q07343). The experiment in a line: qHTS Assay for Inhibitors of PDE-IV (AID 607; active means well fitted activation curve with a large enough effect in the main read-out, with a control signal flat, not every such curve was filed as active; further: % of control where 0% means no effect). As to conditions: HEK293 ACTOne CNG channel cells, membrane potential fluorescence; series mostly up to 22.9 µM. The gist of the method:
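HEK293 ACTOne cells with CNG channel (1000/well), endogenous PDE4; membrane potential dye, compounds up to 22.9 uM final. Fluorescence Ex 535/Em 590; RO 20-1724 (100 uM final) as reference.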

In assay [6] the target is Cytochrome P450 3A4 (Homo sapiens) (UniProt P08684). The experiment in a line: qHTS Assay for Activators of Cytochrome P450 3A4 (AID 885). Further: nearly all actives have a fitted effect of over 65% in size. As to conditions: recombinant CYP3A4, Luciferin-PPXE luminescence, 60 min; series mostly up to 57.1 µM. In outline: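 Human CYP3A4 (20 nM) with Luciferin-PPXE at 25 uM (its KM) in 200 mM KPO4; 10 min compound preincubation, then NADPH regeneration and 60 min reaction at RT. Luciferin read by luminescence; normalized to 57 uM ketoconazole full inhibition.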

Assay [7] deals with Dual specificity protein kinase CLK4 (Homo sapiens) (UniProt Q9HAZ1). The experiment in a line: qHTS Assay for Inhibitors of CDC-like Kinase 4 (Kinase-Glo Assay) (AID 1770). Further: nearly all actives have a fitted effect of over 65% in size. Further: potency means the concentration at half of the fitted maximal effect. As to conditions: recombinant Clk4, Kinase-Glo ATP depletion luminescence; series mostly up to 66.7 µM. In outline: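 Substrate mix (RS peptide 100 uM, ATP 1 uM) dispensed, compound pinned in, then Clk4 added to 25 nM final. Incubated 4.5 h at RT; Kinase-Glo reagent added, luminescence read after 5 min.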

For assay [8] the target is unchanged. The experiment in a line: qHTS Assay for Inhibitors of CDC-like Kinase 4 (ADP-FP Assay) (AID 1795). Further: nearly all actives have a fitted effect of over 60% in size. Further: potency means the concentration at half of the fitted maximal effect. As to conditions: Transcreener ADP fluorescence polarization; series mostly up to 50 µM. The gist of the method: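 Clk4 6.25 nM; RS peptide 100 uM; ATP 1 uM; 25 mM Tris pH 7.5, 10 mM MgCl2; 1 h reaction. ADP detected via antibody/orange tracer FP displacement; TG003 positive control.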

In assay [9] the target is Ubiquitin carboxyl-terminal hydrolase 1 (Homo sapiens) (UniProt O94782). Nature of the assay: Inhibitors of USP1/UAF1: Pilot qHTS (AID 504865).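 Further: rhodamine fluorescence freed from ubiquitin-rhodamine substrate followed over time; top concentration of the series differs between compounds; on the % scale 0 is the no-effect control and ±100 the full control effect; nearly all actives have a fitted effect of over 35% in size.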 As to conditions: purified USP1/UAF1, Ub-rhodamine cleavage fluorescence; series mostly up to 54.9 µM. The gist of the method:
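In 50mM HEPES pH 7.8 containing 0.5mM EDTA, 1mM TCEP, 0.1 mg/ml BSA and 0.01% Tween-20, 1nM USP1/UAF1 is exposed to compound for 15 min, then Ub-Rho (150nM final) is added and fluorescence is read over time.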

A short description of assay [10]: Primary qHTS for small molecule stabilizers of the endoplasmic reticulum resident proteome: Secreted ER Calcium Modulated Protein (SERCaMP) assay (AID 1508630). Further: on the % scale 0 is the no-effect control and ±100 the full control effect. As to conditions: SH-SY5Y GLuc-SERCaMP (Gaussia luciferase released on ER calcium loss) secretion, thapsigargin, luminescence; series mostly up to 38.4 µM. The gist of the method: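 GLuc-SERCaMP-expressing SH-SY5Y cells, pretreated 16 h with compound, are challenged with thapsigargin to empty ER calcium stores; after 4 h, coelenterazine is added directly to the medium and luminescence is imaged.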

Assay [11] deals with Rap guanine nucleotide exchange factor 3 (Homo sapiens) (UniProt O95398). Nature of the assay: Confirmatory qHTS for agonist of cAMP-regulated guanine nucleotide exchange factor 3 (EPAC1) (AID 1645881).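 Further: EPAC1 catalysed release of BODIPY-GDP from Rap1B seen as fluorescence loss; 100% = effect of cAMP agonist control; nearly all actives have a fitted effect of over 75% in size.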 As to conditions: EPAC1 Rap1B BODIPY-GDP exchange fluorescence; series mostly up to 154 µM.
Assay [12] deals with Rap guanine nucleotide exchange factor 4 (Homo sapiens) (UniProt Q8WZA2). The experiment in a line: Confirmatory qHTS for agonist of cAMP-regulated guanine nucleotide exchange factor 4 (EPAC2) (AID 1645884).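 Further: nucleotide exchange releases bodipy-GDP from Rap1 and this lowers its fluorescence; on the % scale 0 is the no-effect control and ±100 the full control effect; nearly all actives have a fitted effect of over 65% in size.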 As to conditions: EPAC2 GEF activity, Rap1B-BODIPY-GDP fluorescence; series mostly up to 154 µM.
Assay [13] in a line: AP1 Signaling Pathway (AID 357; active means well fitted curve in either direction with a large enough effect, not every such curve was filed as active;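 further: ME-180 reporter cells stimulated with EGF at its EC50 level; on the % scale 0 is the no-effect control and ±100 the full control effect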). As to conditions: ME-180 AP-1-bla reporter, EGF-induced, beta-lactamase ratio, 5 h; at 7.69 µM (top of the series) unless noted. The gist of the method: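 In this screen, ME-180 cells in Opti-MEM with 0.5% dialyzed FBS received EC50 EGF and compound titrations for 5 h. AP-1 reporter beta-lactamase was detected via CCF4 ratio, giving AC50 for positive and negative modulators.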

For assay [14], the target named is Cytochrome P450 1A2 (Homo sapiens) (UniProt P05177). Nature of the assay: p450-cyp1a2 (AID 410; calls by dose curve; further: potency means the concentration at half of the fitted maximal effect). As to conditions: recombinant CYP1A2, luciferin-ME demethylation, luminescence; series mostly up to 57 µM. The gist of the method:
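Inhibition was calculated relative to 57 uM furafylline (full inhibition). The reaction used human CYP1A2 at 20nM with Luciferin-ME at its Km, 100uM, driven by an NADPH-regenerating system for 60 min at room temperature.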

Assay [15] in a line: NFAT Signaling Pathway (AID 444; active means well fitted curve in either direction with a large enough effect, not every such curve was filed as active;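 further: carbachol stimulus at about its EC50 of 1 µM final; on the % scale 0 is the no-effect control and ±100 the full control effect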). As to conditions: Jurkat NFAT-bla M1, carbachol, beta-lactamase ratio, 5 h; at 7.69 µM (top of the series) unless noted. In outline: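 Jurkat cells carrying an NFAT-driven β-lactamase reporter and co-transfected muscarinic M1 receptor were treated with compound plus carbachol (1 uM final, an EC50 level) for 5 h at 37 °C. CCF4 loading followed for 1 h at RT; 460/530 nm ratio gave %activity.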

Assay [16] in a line: Stat Signaling Pathway (AID 446; active means well fitted curve in either direction with a large enough effect, not every such curve was filed as active). As to conditions: ME-180 (cervical carcinoma) SIE beta-lactamase reporter, IL-6 stimulated, 5 h; at 7.69 µM (top of the series) unless noted. In outline:
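ME-180 cells carrying a SIE-driven beta-lactamase reporter are stimulated with 40 pM IL-6 for 5 h at 37C in the presence of compound. The 460/530 nm FRET substrate ratio is read after 2.5 h at RT. Data are normalised to 300 pM IL-6 and to 125 nM JAK inhibitor controls.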

Assay [17] deals with Dual specificity protein kinase CLK4 (Homo sapiens) (UniProt Q9HAZ1). Nature of the assay: qHTS Assay for Inhibitors of CDC-like Kinase 4 (ADP-Glo Assay) (AID 1771). Further: nearly all actives have a fitted effect of over 70% in size. Further: potency means the concentration at half of the fitted maximal effect. As to conditions: recombinant CLK4, ADP-Glo luminescence; series mostly up to 80 µM. In outline:
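Kinase reaction: Clk4 at 25 nM, RS repeat peptide substrate at 100 uM, ATP at 1 uM, 1 hr, room temperature. Product ADP detected as luciferase signal via ADP-Glo.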

The target of assay [18] is Cytochrome P450 2C19 (Homo sapiens) (UniProt P33261). Nature of the assay: qHTS Assay for Inhibitors and Substrates of Cytochrome P450 2C19 (AID 899). Further: potency means the concentration at half of the fitted maximal effect; nearly all actives have a fitted effect of over 60% in size. As to conditions: recombinant CYP2C19, luciferin-H EGE luminescence; series mostly up to 57.1 µM. The gist of the method:
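In 50mM KPO4, the reaction held 5nM enzyme and KM-level (10uM) Luciferin-H EGE; it ran 60 min at 37C after NADPH regeneration and a 10 min compound preincubation. Luminescence values were scaled to 57uM ketoconazole as complete inhibition.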

Assay [19] concerns the target Cytochrome P450 2C9 (Homo sapiens) (UniProt P11712). Nature of the assay: qHTS Assay for Inhibitors and Substrates of Cytochrome P450 2C9 (AID 883). Further: potency means the concentration at half of the fitted maximal effect; nearly all actives have a fitted effect of over 60% in size. As to conditions: recombinant CYP2C9, luciferin-H luminescence, 60 min; series mostly up to 57.1 µM. The gist of the method: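 CYP2C9 deoxyluciferin hydroxylation, 37C, 60 min with NADPH regeneration; 10nM enzyme, 100uM Luciferin-H (KM). Glo detection reagent stopped reaction; luminescence normalized to sulphaphenazole (57uM) full inhibition.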

Assay [20] has as its target Cytochrome P450 3A4 (Homo sapiens) (UniProt P08684). The experiment in a line: qHTS Assay for Inhibitors and Substrates of Cytochrome P450 3A4 (AID 884). Further: potency means the concentration at half of the fitted maximal effect; nearly all actives have a fitted effect of over 50% in size. As to conditions: recombinant CYP3A4, Luciferin-PPXE luminescence; series mostly up to 57.1 µM. In outline: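 20 nM human CYP3A4 with 25 uM Luciferin-PPXE (at KM) in 200 mM KPO4, preincubated 10 min with compound; NADPH regeneration started a 60 min RT reaction. Luciferin detected by luminescence, normalized to 57 uM ketoconazole as full inhibition.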

A number with no mark means an inactive call. Inconclusive results are not listed. Activity calls are given as the source filed them. Unless noted, the call rests on the fitted dose curve; in most records, active means well fitted curve in the direction sought with a large enough effect; inconclusive means small, poorly fitted or top-dose-only effect, or another doubt; inactive means no such curve, though single readings can be large; an effect the other way counts as inactive or inconclusive.

Sequence of 3',5'-cyclic-AMP phosphodiesterase 4B (Homo sapiens) (Q07343 whole entry, looked up): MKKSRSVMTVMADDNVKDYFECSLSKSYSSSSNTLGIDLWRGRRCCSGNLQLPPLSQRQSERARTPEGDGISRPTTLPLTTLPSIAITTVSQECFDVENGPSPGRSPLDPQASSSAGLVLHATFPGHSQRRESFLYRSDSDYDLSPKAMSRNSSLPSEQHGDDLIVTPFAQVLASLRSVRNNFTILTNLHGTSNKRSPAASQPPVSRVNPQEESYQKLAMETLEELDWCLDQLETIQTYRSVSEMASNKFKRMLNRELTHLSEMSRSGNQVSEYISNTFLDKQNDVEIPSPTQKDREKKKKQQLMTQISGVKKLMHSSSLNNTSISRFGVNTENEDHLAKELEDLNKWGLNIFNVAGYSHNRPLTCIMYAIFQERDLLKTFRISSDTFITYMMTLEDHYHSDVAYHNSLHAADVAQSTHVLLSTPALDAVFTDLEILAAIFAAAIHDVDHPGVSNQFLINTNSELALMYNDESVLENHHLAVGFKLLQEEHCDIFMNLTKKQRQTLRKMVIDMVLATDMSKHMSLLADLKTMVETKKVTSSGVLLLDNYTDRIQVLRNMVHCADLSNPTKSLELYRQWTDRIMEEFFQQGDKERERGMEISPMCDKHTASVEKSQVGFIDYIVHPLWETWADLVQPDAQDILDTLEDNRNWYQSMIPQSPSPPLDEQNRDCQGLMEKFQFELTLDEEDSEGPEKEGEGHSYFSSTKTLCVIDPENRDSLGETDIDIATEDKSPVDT
Sequence of Rap guanine nucleotide exchange factor 3 (Homo sapiens) (O95398 whole entry, looked up): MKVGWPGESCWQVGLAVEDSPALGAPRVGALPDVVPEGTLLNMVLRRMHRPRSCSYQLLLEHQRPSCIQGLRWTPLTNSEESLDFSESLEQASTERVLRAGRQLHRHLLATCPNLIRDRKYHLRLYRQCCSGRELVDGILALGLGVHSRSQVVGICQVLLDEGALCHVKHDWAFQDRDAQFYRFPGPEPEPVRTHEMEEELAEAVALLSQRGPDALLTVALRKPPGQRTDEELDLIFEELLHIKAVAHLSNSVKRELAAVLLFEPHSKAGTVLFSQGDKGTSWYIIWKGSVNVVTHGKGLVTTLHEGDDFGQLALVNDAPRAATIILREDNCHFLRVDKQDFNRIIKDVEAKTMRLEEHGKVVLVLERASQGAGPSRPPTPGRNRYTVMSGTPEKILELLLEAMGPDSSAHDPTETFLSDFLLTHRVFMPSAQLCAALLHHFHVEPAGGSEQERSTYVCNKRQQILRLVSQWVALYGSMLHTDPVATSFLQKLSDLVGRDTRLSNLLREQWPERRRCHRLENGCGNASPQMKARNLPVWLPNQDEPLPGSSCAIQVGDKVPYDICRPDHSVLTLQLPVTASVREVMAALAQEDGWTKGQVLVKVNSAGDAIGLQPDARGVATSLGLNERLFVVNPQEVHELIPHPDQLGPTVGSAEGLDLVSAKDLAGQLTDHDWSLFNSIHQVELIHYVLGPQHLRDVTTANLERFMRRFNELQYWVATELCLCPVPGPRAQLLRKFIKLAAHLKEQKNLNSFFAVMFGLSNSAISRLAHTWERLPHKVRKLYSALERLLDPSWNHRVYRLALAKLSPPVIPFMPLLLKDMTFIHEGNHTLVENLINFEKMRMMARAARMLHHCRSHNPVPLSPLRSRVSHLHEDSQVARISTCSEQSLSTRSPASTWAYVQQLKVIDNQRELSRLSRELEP
Sequence of Cytochrome P450 1A2 (Homo sapiens) (P05177 whole entry, looked up): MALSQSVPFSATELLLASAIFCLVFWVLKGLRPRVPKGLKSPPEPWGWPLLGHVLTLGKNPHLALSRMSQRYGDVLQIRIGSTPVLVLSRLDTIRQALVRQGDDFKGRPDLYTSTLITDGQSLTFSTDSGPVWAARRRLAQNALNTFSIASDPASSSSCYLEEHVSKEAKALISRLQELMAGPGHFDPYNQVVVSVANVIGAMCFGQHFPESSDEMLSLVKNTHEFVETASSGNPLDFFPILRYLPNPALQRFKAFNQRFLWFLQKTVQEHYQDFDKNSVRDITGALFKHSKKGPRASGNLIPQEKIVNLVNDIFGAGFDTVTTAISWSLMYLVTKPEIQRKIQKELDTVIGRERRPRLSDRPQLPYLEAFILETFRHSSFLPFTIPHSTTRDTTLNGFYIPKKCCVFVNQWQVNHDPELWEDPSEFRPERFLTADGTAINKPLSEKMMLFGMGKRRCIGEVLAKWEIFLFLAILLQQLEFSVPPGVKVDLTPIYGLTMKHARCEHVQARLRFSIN
Sequence of Cytochrome P450 3A4 (Homo sapiens) (P08684 whole entry, looked up): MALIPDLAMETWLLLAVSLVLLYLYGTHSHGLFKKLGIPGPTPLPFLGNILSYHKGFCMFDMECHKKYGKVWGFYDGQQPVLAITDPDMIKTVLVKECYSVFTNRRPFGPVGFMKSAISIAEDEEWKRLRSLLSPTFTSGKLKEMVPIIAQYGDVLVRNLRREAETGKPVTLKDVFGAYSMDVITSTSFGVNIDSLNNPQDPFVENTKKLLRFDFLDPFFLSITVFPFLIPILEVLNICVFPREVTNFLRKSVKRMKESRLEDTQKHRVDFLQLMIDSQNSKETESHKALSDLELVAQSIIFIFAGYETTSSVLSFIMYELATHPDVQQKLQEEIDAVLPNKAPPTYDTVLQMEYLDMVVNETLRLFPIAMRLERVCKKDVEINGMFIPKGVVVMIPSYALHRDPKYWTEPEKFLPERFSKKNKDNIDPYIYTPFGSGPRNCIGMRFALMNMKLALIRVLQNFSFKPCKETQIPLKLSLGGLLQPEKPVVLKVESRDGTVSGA
Sequence of Glucocorticoid receptor (Homo sapiens) (P04150 whole entry, looked up, the tested form may be a part): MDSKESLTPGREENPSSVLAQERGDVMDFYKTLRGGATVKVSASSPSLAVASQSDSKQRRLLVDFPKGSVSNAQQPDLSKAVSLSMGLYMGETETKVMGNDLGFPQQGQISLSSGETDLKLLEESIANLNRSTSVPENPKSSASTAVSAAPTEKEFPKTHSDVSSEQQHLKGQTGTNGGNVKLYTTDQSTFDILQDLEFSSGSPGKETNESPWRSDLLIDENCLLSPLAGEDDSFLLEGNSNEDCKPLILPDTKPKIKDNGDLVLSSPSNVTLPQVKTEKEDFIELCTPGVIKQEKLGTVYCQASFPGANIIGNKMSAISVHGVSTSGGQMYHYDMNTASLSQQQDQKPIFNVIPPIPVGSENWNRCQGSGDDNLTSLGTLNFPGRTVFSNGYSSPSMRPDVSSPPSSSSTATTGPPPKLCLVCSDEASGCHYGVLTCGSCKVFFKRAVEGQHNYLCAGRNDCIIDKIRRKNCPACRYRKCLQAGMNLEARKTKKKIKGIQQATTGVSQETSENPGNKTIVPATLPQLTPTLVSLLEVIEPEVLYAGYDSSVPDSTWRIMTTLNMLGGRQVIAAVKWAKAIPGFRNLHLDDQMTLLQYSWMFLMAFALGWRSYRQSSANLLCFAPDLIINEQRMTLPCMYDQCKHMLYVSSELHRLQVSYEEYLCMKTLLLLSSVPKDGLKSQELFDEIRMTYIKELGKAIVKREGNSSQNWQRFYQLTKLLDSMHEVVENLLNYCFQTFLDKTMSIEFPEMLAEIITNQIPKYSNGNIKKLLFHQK
Sequence of Ubiquitin carboxyl-terminal hydrolase 1 (Homo sapiens) (O94782 whole entry, looked up): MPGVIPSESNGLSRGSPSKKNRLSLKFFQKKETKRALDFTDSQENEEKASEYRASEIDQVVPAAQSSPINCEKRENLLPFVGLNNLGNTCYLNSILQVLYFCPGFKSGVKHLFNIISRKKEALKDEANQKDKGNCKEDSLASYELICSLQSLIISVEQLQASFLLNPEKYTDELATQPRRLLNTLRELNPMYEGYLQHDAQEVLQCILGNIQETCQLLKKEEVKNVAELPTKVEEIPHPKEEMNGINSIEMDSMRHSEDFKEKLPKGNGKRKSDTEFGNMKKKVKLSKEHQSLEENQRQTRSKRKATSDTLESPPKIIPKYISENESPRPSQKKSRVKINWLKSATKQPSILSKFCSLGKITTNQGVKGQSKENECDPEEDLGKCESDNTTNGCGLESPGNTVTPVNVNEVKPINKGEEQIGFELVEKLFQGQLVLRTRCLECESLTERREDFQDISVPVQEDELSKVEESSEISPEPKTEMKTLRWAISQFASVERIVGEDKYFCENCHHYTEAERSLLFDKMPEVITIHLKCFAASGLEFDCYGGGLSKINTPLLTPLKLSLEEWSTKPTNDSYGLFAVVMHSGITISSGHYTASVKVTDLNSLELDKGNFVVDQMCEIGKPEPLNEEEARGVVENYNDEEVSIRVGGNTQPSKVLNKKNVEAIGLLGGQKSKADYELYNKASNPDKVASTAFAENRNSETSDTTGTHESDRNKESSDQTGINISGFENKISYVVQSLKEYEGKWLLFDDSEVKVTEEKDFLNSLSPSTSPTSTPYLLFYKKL
Sequence of Lysosomal acid glucosylceramidase (Homo sapiens) (P04062 whole entry, looked up): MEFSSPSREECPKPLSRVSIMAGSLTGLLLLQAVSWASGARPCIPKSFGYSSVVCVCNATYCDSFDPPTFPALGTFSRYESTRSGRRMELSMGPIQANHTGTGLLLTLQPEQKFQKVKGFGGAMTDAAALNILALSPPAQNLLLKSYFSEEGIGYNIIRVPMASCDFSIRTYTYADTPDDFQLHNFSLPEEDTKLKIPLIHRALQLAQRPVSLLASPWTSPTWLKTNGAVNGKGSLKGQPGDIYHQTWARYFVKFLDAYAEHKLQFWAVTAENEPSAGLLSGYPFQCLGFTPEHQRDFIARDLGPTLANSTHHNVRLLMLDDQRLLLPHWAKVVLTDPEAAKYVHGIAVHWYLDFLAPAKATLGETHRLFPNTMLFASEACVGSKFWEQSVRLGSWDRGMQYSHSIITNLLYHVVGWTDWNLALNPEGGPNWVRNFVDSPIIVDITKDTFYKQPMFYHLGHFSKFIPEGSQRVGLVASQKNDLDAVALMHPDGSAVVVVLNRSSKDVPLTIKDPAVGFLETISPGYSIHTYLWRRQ

As to `COc1ccc(-c2nc3cnc(Nc4cccc(OC)c4)nc3n(Cc3cccs3)c2=O)cc1`, the results for the Potency in assay [1], in assay [2] and in assay [3] were over 11.4 µM, over 9.22 µM and over 46 µM, respectively. In addition, the Potency entry in [4], in [5], in [6], in assay [7], in assay [8] and in assay [9] was “inactive” in each case. Further, the Potency entry in [11] and in assay [12] was “inactive” in each case. Further, in assay [10], the result was inactive.

For the compound `Cn1c(=O)c(-c2ccccc2)nc2cnc(Nc3ccccc3)nc21`, the Potency in [1] is over 11.4 µM; in assay [14] it was 15.8 µM (active); in [2], over 9.22 µM; in assay [3], over 46 µM. Moreover, the activity change, negative = inhibition was 6.58% in [13] and -7.03% in [15]. Besides, the activity, negative = inhibition in [16] was 8.87%. The Potency entry in [4], in assay [7], in assay [17], in [8] and in assay [9] was “inactive” throughout. The result in assay [10] was inactive.

`CN(C)c1ncnc2ccc(-c3ccccc3C(F)(F)F)cc12`: the Potency in assay [1] is over 11.4 µM; in assay [14] it was 0.631 µM (active); in assay [2], over 46 µM; in [3] it was over 46 µM; in [18], 3.98 µM (active). The activity change, negative = inhibition in [13] is 0.8%; in [15], 20.6%. Also, the activity, negative = inhibition in [16] was -12.7%. The Potency result in [4], in [6], in [8], in [9], in assay [11] and in assay [12] was “inactive” in each case. Also, the result in assay [10] was inactive.

For `O=c1c(-c2ccccc2)nc2cnc(Oc3cccc(Cl)c3)nc2n1C1CC1`, the Potency in assay [1] is over 11.4 µM; in [14] it was 1.58 µM (active); in assay [2], over 9.22 µM; in assay [3] it was over 46 µM; in assay [19] it was 0.251 µM (active). The figures for the activity change, negative = inhibition in assay [13] and in assay [15] were -15.1% and 10.9%, respectively. Also, in [16], the activity, negative = inhibition was -5.81%. The Potency entry in [4], in assay [5], in assay [7], in assay [17], in assay [8] and in assay [9] was “inactive” in each case. For the same compound, the result in assay [10] was inactive.

In the case of `c1ccc(CNc2ccnc(-c3ccc4c(c3)OCO4)n2)cc1`, the activity change, negative = inhibition is -19.4% in [13] and 15.5% in assay [15]. Further, the Potency in assay [14] is 0.398 µM (active); in assay [2] it was over 46 µM; in assay [20] it was 0.794 µM (active); in assay [18], 2 µM (active). Also, in [16], the activity, negative = inhibition was -18.3%. Further, the Potency entry in assay [4] and in [6] was “inactive” each time. Further, in assay [10], the outcome was inactive.

With `CN(C)c1ncc2nc(-c3ccc(Cl)cc3)c(=O)n(C[C@H]3CCCO3)c2n1`, the Potency is over 11.4 µM in assay [1], 3.98 µM (active) in [14], over 9.22 µM in [2] and over 46 µM in assay [3]. For the same compound, the activity change, negative = inhibition in assay [13] is 9.11%; in [15] it was 21.9%. In addition, the activity, negative = inhibition in assay [16] is 11.6%. The Potency result in assay [4], in assay [5], in assay [7], in [17], in assay [8] and in assay [9] was “inactive” each time. Moreover, in [10], the result was inactive.

Take `COc1ccccc1-c1ccc2ncnc(N(C)Cc3ccco3)c2c1`: the Potency was over 11.4 µM in [1]; over 46 µM in [2]; over 46 µM in assay [3]; 8.91 µM (active) in [7]; 14.1 µM (active) in assay [17]; 2.82 µM (active) in assay [8]. Also, the results for the activity change, negative = inhibition in assay [13] and in [15] were 10.4% and -26.4%, respectively. In addition, the activity, negative = inhibition in [16] is -6.49%. Besides, the Potency entry in [4], in [9], in [11] and in assay [12] was “inactive” in each case. In [10], the result was inactive.
